According to PubChem BioAssay (Tox21):
Values without a mark were called inactive. Where a call stands in place of a potency, no number is given. The source made the active and inactive calls. Calls follow the shape of the dose curve; as a rule, active = well fitted curve in the direction sought with a large enough effect in the repeat runs; inconclusive = weak or mixed curves; inactive = flat fitted curve, though single readings scatter. Starred links: 1 amine or outer side, 2 acyl side, 3 side chain; linkers in the order of their positions; H or OH if unused. Positions of bridges follow the written chain, without caps; N, C: chain ends. Non-standard residues stand in square brackets, D forms with d. Residues, ends and D or L forms follow the SMILES beside them. Chains are numbered I, II in the order given. Actinocin(9to1) = Cc1c2oc3c(C)ccc(C(=O)[*:1])c3nc-2c(C(=O)[*:2])c(N)c1=O; NMeV = CN[C@H](C(=O)O)C(C)C; Sar = CNCC(=O)O

test: qHTS assay to test for compound auto fluorescence at 535 nm (green) in HEK293 cells (AID 720680); conditions: green autofluorescence 485/535 nm; series mostly up to 91.3 µM; fluorescence, % of fluorescein: at the top concentration
Excerpt: U.S. Tox21 Program National Center for Advancing Translational Sciences [NCATS] NIH Chemical Genomics Center [NCGC] U.S. Environmental Protection Agency [EPA] National Institutes of Environmental Health Sciences [NIEHS] National Toxicology Program [NTP] U.S. Food and Drug Administration [FDA] Tox21 Assay Overview: Compound auto fluorescence often interferes with screening of the compound library against various biological targets and signaling pathways. Some of these compounds may have fluorophoric properties. Such properties may interfere with the assay outputs resulting in false positives and/or negatives. To decrease such complications and ensure the compound activities are relevant in terms of biological response, the Tox21 10K compound library was screened for auto fluorescence. From the fluorophores used as reporter signals in our screening assays, the auto fluorescence equivalencies of compounds against three fluorophores have been evaluated: Triamterene, Fluorescein and Rose Bengal sodium for blue, green and red fluorescence, respectively. The fluorescence intensities were measured using Excitation/Emission wavelengths at 405/460nm, 485/535nm and 540/590nm for blue, green and red labels, respectively. This assay includes the green fluorescence data.
Tox21 Assay Protocol Summary: 2,000 HEK293 cells in 5 uL of culture medium containing 10% dialyzed FBS per well were dispensed into black wall/clear bottom 1536-well plates using a Multidrop Combi Dispenser (Thermo Scientific). The assay plates were incubated for 4-5 hr at 37C to allow cell attachment to the well bottom, followed by the transfer of 23 nL compound or DMSO vehicle by a pintool work station (Kalypsys, San Diego, CA). After the assay plates were incubated overnight at 37C and 5% CO2, fluorescence intensities in the assay plates were measured by an Envision (PerkinElmer, Shelton, CT) plate reader using three labels for measuring blue, green and red fluorescence at […] 460, 535 and 590nm respectively.

SMILES	fluorescence, % of fluorescein	Potency
COc1cc(C(=S)N2CCOCC2)ccc1O	0.123% [at 46 µM]	
COc1nc(C)nc(Cl)c1NC1=NCCN1	-0.014% [at 18.6 µM]	
CCCN[C@H]1CCc2nc(N)sc2C1		inactive
CC(=O)C1=C(C)[C@@H]2C[C@@]3(C1)[C@H](C)CC[C@H]3C2(C)C		inactive
CN1C(=O)c2ccc([N+](=O)[O-])cc2C1=O	0.0475%	
CC1COC(=O)O1 (stereo not given)		inactive
COC(c1ccccc1)(c1ccccc1)[C@H](Oc1nc(C)cc(C)n1)C(=O)O	-0.0083% [at 46 µM]	
O=C(Cl)c1cccc(C(=O)Cl)c1		inactive
CC(C)C(=O)c1c(C(C)C)nn2ccccc12	-0.331% [at 46 µM]	
C=CS(=O)(=O)O		inactive
c1cc(C(c2ccc(OCC3CO3)cc2)C(c2ccc(OCC3CO3)cc2)c2ccc(OCC3CO3)cc2)ccc1OCC1CO1 (stereo not given)		inactive
COC(=O)/C=C/c1ccccc1	-0.0301%	
Cc1c2oc3c(C)ccc(C(=O)N[C@@H]4C(=O)N[C@H](C(C)C)C(=O)N5CCC[C@H]5C(=O)N(C)CC(=O)N(C)[C@@H](C(C)C)C(=O)O[C@@H]4C)c3nc-2c(C(=O)N[C@@H]2C(=O)N[C@H](C(C)C)C(=O)N3CCC[C@H]3C(=O)N(C)CC(=O)N(C)[C@@H](C(C)C)C(=O)O[C@@H]2C)c(N)c1=O (I: T[dV]P[Sar][NMeV] / II: T[dV]P[Sar][NMeV]; ester I:1-I:C, II:1-II:C; linker I:N-II:N via Actinocin(9to1))		inactive
CCCCCC(=O)O[C@]1(C(C)=O)CC[C@H]2[C@@H]3CCC4=CC(=O)CC[C@]4(C)[C@H]3CC[C@@]21C		inactive
CC(C)(O)CCC(C)(C)O	-0.158% [at 95.7 µM]	
CCc1ccc(C(c2ccc(CC)cc2)C(Cl)Cl)cc1		inactive
CCOC(=O)C(C)C(C)=O (stereo not given)	-0.015%	
CC(=O)CC(C)=O	0.0555% [at 95.7 µM]	
NC(Cc1ccc(Cl)cc1)C(=O)O (stereo not given)	-0.023% [at 46 µM]	
O=C(Oc1ccccc1)c1ccccc1O		inactive

SMILES	fluorescence, % of fluorescein	Potency
C=CC(=O)OCCCCCCCC	0.0032%	
CCCCCCCCCCCCCCCCCl	-0.0655% [at 18.6 µM]	
OCCOCCN1CCN(C(c2ccccc2)c2ccc(Cl)cc2)CC1 (stereo not given)		inactive
CC(C(O)c1ccc(O)cc1)N1CCC(Cc2ccccc2)CC1 (stereo not given)	0.107% [at 46 µM]	
CCC(CO)(CO)COCC(CC)(CO)CO	-0.0564%	
N[C@@H]1CONC1=O	-0.0135% [at 46 µM]	
CC(C)(C)c1ccc(O)c(C(C)(C)C)c1		inactive
O		inactive
Clc1ccc2c(c1)C(N1CCNCC1)=Nc1ccccc1O2		inactive
Cc1cc(Cc2cc(C)cc(C(C)(C)C)c2O)c(O)c(C(C)(C)C)c1		inactive
OCCN1CCNCC1		inactive
CCn1cc(C(=O)O)c(=O)c2cc(F)c(N3CCNC(C)C3)c(F)c21 (stereo not given)		inactive
Nc1cc(Cl)c(-c2cc(Cl)c(N)cc2Cl)cc1Cl		inactive
O=C1NCC2(CCN(CCc3ccccc3)CC2)O1	-0.0001% [at 46 µM]	
Cc1cccc2n[nH]nc12		inactive
CC(N)=O	0.122% [at 203 µM]	
CCCNC(C)C(=O)Nc1ccccc1C (stereo not given)	0.0511% [at 46 µM]	
CCN(CC)c1ccc2c(C)cc(=O)oc2c1		inactive
Cc1ccnc2c1NC(=O)c1cccnc1N2C1CC1		inactive
CCCCN(CCO)CCCC	0.0331% [at 95.7 µM]	
